# Reference: the supplement of paper PMC6555819
# How the values were obtained:
# Test in all cases: PBM binding z-score (relative to random genomic background probes); higher = stronger binding; sequences stand for … in GC…GCGATTGACAGCGTAGAATGAAGG
# [1] = system: FXR:RXRa (NR concentration 270 nM, RXRa partner concentration 90 nM)
# Summary of the method: (§1)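 Scanned fluorescence from custom Agilent 4×180K protein-binding microarrays was regression-normalized. Binding z-scores use random background probes as reference. Ligand-free nuclear receptor dimers were incubated on the arrays for 1 h and detected with antibodies against each partner (one per run).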
# [2] = system: LXRa:RXRa (NR concentration 270 nM, RXRa partner concentration 90 nM)
# Summary of the method: as §1
# [3] = system: LXRa homodimer (NR concentration 270 nM)
# Summary of the method: as §1
# [4] = system: LXRb:RXRa (NR concentration 270 nM, RXRa partner concentration 90 nM)
# Summary of the method: as §1
# [5] = system: LXRb homodimer (NR concentration 270 nM)
# Summary of the method: as §1
# [6] = system: PPARa:RXRa (NR concentration 270 nM, RXRa partner concentration 90 nM)
# Summary of the method: as §1
# [7] = system: PPARg:RXRa (NR concentration 180 nM, RXRa partner concentration 90 nM)
# Summary of the method: as §1
# [8] = system: PPARg:RXRa 270nM:90nM, anti-RXR (NR concentration 270 nM, RXRa partner concentration 90 nM)
# Summary of the method: as §1
# [9] = system: PPARg:RXRa 30nM:10nM, anti-RXR (NR concentration 30 nM, RXRa partner concentration 10 nM)
# Summary of the method: as §1
# [10] = system: PPARg:RXRa 90nM:30nM, anti-RXR (NR concentration 90 nM, RXRa partner concentration 30 nM)
# Summary of the method: as §1
Sequence,PBM binding z-score [1],PBM binding z-score [2],PBM binding z-score [3],PBM binding z-score [4],PBM binding z-score [5],PBM binding z-score [6],PBM binding z-score [7],PBM binding z-score [8],PBM binding z-score [9],PBM binding z-score [10]
TCATATAGGTAAAAGGTGAAAGTAGGTGTGGTAA,2.28,2.13,0.449,2.3,0.226,5.4,9.14,8.72,8.11,9.43
CCTGCTAGGTCAGTGGTCAGCTAAAGCAGCTCGC,0.953,0.472,-0.482,0.299,-0.638,1.39,1.53,2.58,0.178,1.59
TCTAGCAGGCCAGAGGGGCACTCAAGAGGTACGG,-0.239,-0.393,-0.689,-0.334,-0.644,0.22,0.662,1.41,1.64,1.51
CCTTACGGGTCAAGGTTAAAGCACGGGTGGTACG,5.62,3.83,0.272,3.14,0.0143,5.08,5.05,5.34,2.38,4.5
AGAACGAGGGCAGTGAGTTGATAGCACGGGTGGC,-0.476,-0.6,-0.882,-0.705,-0.698,0.144,0.647,-0.0577,-0.624,-0.408
TCTCCTAGGTCAACGATGGTCAGCTAATCTGCTA,4.13,3.59,0.622,2.49,0.781,3.76,2.68,3.76,3.64,3.51
AGAACGAGGTTAAGATCAGGGAAACAGAATACAT,2.1,2.05,0.0843,2.09,0.134,3.4,1.98,1.92,0.64,1.61
ACAGACAGGTGAGTGAAGCTAACTCAGCTGGACG,-0.673,-0.375,-0.787,-0.865,-0.79,-0.342,0.546,-0.404,-0.443,-0.258
TCATATAGGTAAATAGGTGAAAGTCCGTAAGTTA,1.38,1.32,0.298,1.06,-0.103,3.79,5.17,5.12,4.83,5.34
GGAACGAGAGCAAGTTGATAGCAGAGTTTGATGG,-0.63,-0.766,-0.719,-0.852,-1.03,-0.523,0.39,-0.573,-0.225,-0.721
CAAACTAGGTCAACGTCAAAGTCGGTTTGTGCCA,3.78,2.64,0.425,1.92,0.247,5.24,8.49,6.68,4.95,6.72
CTCGAAAGGTCGGTTCAGGTGAGTATACGGATAA,2.48,1.92,0.307,1.74,0.00585,2.86,0.546,1.36,0.0497,0.769
ACTGTTAGTTGACTTAGGGCAACCGATACGACGC,0.539,0.575,0.206,0.367,1.15,0.0221,0.731,0.221,0.105,-0.111
CCGACTGGGGCATAAGGTTGCCATAAGCCAGCCC,-0.333,-0.188,-0.75,-0.498,-1.17,0.636,0.999,1.81,-0.189,1.12
ATCTCTAGGTAACCAAGTTAAGTGAATGCCGAAC,0.211,0.255,0.398,0.412,0.551,0.58,0.376,0.507,0.346,0.476
TCATATAGATAATACAGGTGAAAGTCGGCATCTA,1.28,0.946,0.247,1.08,0.215,1.53,1.36,2.47,4.31,3.51
ACTATTAGTTGAGACGAGGGCAACCGTTAGGTTG,0.584,0.15,0.0603,-0.161,0.0285,0.115,0.198,-0.206,-0.415,-0.374
CGAACTAGGTTATCCAGGACAGTGAATACATTGA,0.556,0.403,0.239,0.204,-0.168,2.31,2.82,2.24,0.585,1.4
CCGTCTGGGGCAAAGGTTACCATACTCAGTACGA,1.5,1.57,-0.23,2.15,-0.982,4.92,10.4,8.97,9.6,10.6
TAGCCTAGGTCATGGGTCAGTATACCACGCGAAC,5.1,4,0.898,3.62,0.339,4.77,6.78,5.95,3.9,6.14
TCTGCTAGGTCAACGAAGGTCAGCTAATCTGCTA,4.67,5.5,2.58,3.81,0.162,4.32,3.83,4.05,2.3,3.7
TCTTGTAGATCAAGCAGGATAAGAAAGCCTGAGT,-0.0578,-0.0477,-0.267,-0.411,-0.605,0.163,-0.0969,0.937,2.58,1.76
GGAATGAGGGCATTCGAGTTGATAGCATGGCGAT,1.71,2.3,-0.453,0.478,-0.43,2.13,1.46,1.52,0.439,1.05
CCTCGGAGAACAACAGGAGGTCAGAGCTGCCAGA,0.847,1.87,1.86,1.46,-0.303,1.82,0.213,-0.135,-1.02,-0.29
